# Assay results: PubChem BioAssay AID485344 (National Center for Advancing Translational Sciences (NCATS), 2010)
# Screen size: about 340,000 compounds; about 6,900 (2%) were called active. The entries come from a sample that favours actives as a whole. Values without a mark were called inactive. Rule as the data show it: active = inhibition above about 30%; inactive = below that, where a call was filed.
# Target: D(2) dopamine receptor (Homo sapiens) (UniProt P14416)
# Test: HTS Assay for Allosteric Antagonists of the Human D2 Dopamine Receptor: Primary Screen for Antagonists; also: 0% is about no effect
# Details: HEK293 TREx D2 cells, calcium flux, dopamine EC80; at 10 µM; stronger effect = higher value
# From the text: NIH Chemical Genomics Center [NCGC] NIH Molecular Libraries Probe Centers Network [MLPCN] MLPCN Grant: NS064831-01 Assay Submitter (PI): David Sibley Dopamine receptors (DARs) are involved in the etiology and/or therapy of a number of neuropsychiatric and endocrine disorders. For instance, all receptor-based antiparkinsonian drugs work via stimulating the D2 DAR subtype whereas all FDA-approved antipsychotic agents are antagonists of this receptor. […] There are three different types of allosteric modulators that we are seeking, two of which will stimulate or augment receptor signaling, allosteric agonists and potentiators, while the third, allosteric antagonists, will attenuate receptor signaling. The present primary screening assay measures compound antagonism after an EC80 addition of dopamine by tracking calcium flux in a […], inducible Hek293 Trex D2 cell line.
# Freshly passaged cells are plated in 1536 well black, clear bottom plates at a density of 4000 cells/well in 3 ul of complete media containing 1x tetracycline inducer. After an overnight incubation at 30 C in 5% CO2, cells are loaded with 2 ul of the no wash Calcium Assay Kit (ABD Bioquest) and incubated at room temperature for 30 to 90 minutes. Agonist read: A 10 cycle (1 second/cycle) baseline measurement is taken and then the FDSS online 1536 pintool delivers 23 nl of compound library (as well as dopamine controls) to the plate. The plate is measured for kinetically at 1 cycle/sec for 180 seconds. Following the 180 second read, 1 ul of an EC80 (negative modulation assay) is delivered by an onboard pipette head. Measurements are taken kinetically for an additional 180 seconds.
# Sequence of D(2) dopamine receptor (Homo sapiens) (P14416 whole entry, looked up): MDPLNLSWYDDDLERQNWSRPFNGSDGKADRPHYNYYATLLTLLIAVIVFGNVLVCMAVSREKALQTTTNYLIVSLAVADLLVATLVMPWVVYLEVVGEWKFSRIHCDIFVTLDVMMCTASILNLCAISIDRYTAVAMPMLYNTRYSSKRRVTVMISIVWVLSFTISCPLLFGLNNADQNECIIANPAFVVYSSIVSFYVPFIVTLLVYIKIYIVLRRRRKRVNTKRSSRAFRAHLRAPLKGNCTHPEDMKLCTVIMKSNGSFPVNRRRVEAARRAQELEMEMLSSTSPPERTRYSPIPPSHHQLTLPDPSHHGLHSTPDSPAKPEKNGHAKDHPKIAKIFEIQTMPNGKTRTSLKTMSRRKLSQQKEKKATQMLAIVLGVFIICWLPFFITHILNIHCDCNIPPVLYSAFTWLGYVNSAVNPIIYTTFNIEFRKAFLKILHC
row,SMILES,inhibition
1,COc1cccc(CNC(=O)C(=O)NCCC2CCCCN2S(=O)(=O)c2ccc(C)cc2)c1 (stereo not given),-3.22%
2,CCOCCn1[nH]c2ccccc2c1=O,9.72%
3,CC(C(=O)N(C)CC(=O)Nc1ccccc1C(F)(F)F)N1C(=O)c2ccccc2C1=O (stereo not given),12.3%
4,O=C(Nc1cccc(C(=O)NC2CC2)c1)c1ccc(F)c(S(=O)(=O)N2CCOCC2)c1,-7.88%
5,CCN1CCCC1Cn1cnc2c([nH]c3cc(OC)ccc32)c1=O (stereo not given),24.3%
6,COc1ccc(-n2c(SCC(=O)NCc3cccs3)nnc2-c2ccoc2C)cc1,42.5% (active)
7,C=CCC(NC(=O)Cc1ccccc1)C(=O)NCCC (stereo not given),1.08%
8,CCOc1ccccc1C1NC(=O)NC(C)=C1C(=O)OCc1ccco1 (stereo not given),-14.9%
9,O=c1oc2ccc(C#CC3(O)CCCCC3)cc2cc1-n1cc(-c2ccsc2)nn1,2.59%
10,Cn1c(SCC(=O)Nc2ccc(N3CCOCC3)cc2)nnc1C(F)(F)F,6.16%
11,Cc1nc(N2CCN(c3ccccn3)CC2)c2c(C)c(C(=O)Nc3ccc(F)cc3)sc2n1,8.07%
12,CCOC(=O)C1=C(C)NC2=C(C(=O)CC(C)(C)C2)C1c1ccsc1 (stereo not given),-9.11%
13,COC(=O)Cc1cc(=O)n(-c2nc3ccccc3s2)[nH]1,36.2% (active)
14,Cn1c(N)c(C(=O)COC(=O)COc2ccc(Cl)cc2)c(=O)n(C)c1=O,20.2%
15,O=C(CO/N=C/c1ccc(OC(F)F)cc1)NCc1ccc(F)cc1,4.16%
16,CCn1c(C)c(C)c2cc(C(=O)N3CCN(c4cccc(C)c4C)CC3)ccc21,35.7% (active)
17,COc1cc(C(C)=O)ccc1OC(C)C(=O)Nc1ccc(S(=O)(=O)N2CCCC2)cc1 (stereo not given),-10.1%
18,O=C(CSc1nc(C2CC2)nc2ccccc12)Nc1cccc(O)c1,6.46%
19,O=C1C=C(c2cc(C(F)(F)F)cc(C(F)(F)F)c2)C[C@@H](c2ccc3c(c2)OCO3)C1,8.46%
20,COc1ccccc1N1CCN(Cc2ccc(OC)c3ccccc23)CC1,72.3% (active)
21,CC1CCCCC12NC(=O)N(CC(=O)Nc1ccc(S(=O)(=O)Nc3ncccn3)cc1)C2=O (stereo not given),14.7%
22,O=S(=O)(Nc1ccc2nc(N3CCOCC3)sc2c1)c1ccccc1,-2.59%
23,CN(Cc1ccccc1)c1nc2c(c(=O)[nH]c(=O)n2C)n1CCSc1nc2ccccc2[nH]1,29.2%

row,SMILES,inhibition
1,CCOc1ncccc1C(=O)OCC(=O)N1c2ccccc2CC1C (stereo not given),-9.6%
2,Cc1ccccc1C(OCCN(C)C)C1CCCCC1 (stereo not given),86.8% (active)
3,CCN(c1ccccc1)S(=O)(=O)c1ccc(OCC(=O)N2CCCC2)cc1,-6.24%
4,O=C(C(c1ccccc1)c1ccccc1)N1CCN(CC(O)COc2ccccc2)CC1 (stereo not given),19.3%
5,CCN(CC)CCNC(=O)c1ccc(NS(=O)(=O)c2ccc3c(c2)OCCO3)cc1,1.77%
6,C/C(=N\NC(=O)CC(C)C)c1c(C(F)(F)F)[nH]n(-c2nc3ccccc3s2)c1=O,-4.59%
7,CCOC(=O)C1(CC2CCCCO2)CCN(Cc2nc(-c3cccs3)oc2C)CC1 (stereo not given),69.3% (active)
8,CC(C)(CNC(=O)CNC(=O)C1CCCCC1)N1CCOCC1,-45.4%
9,O=C(Cn1[nH]c(=O)c2ccccc2c1=O)Nc1cccc(-c2nnc3n2CCCCC3)c1,-20.7%
10,COc1ccccc1N1CC(C(=O)NCCN2C(=O)S/C(=C\c3cccnc3)C2=O)CC1=O (stereo not given),4.67%
11,O=C(CCC1CCCN(C(=O)Cc2ccc(F)cc2)C1)N1CCN(c2ccccn2)CC1 (stereo not given),-9.86%
12,CCNC(=O)c1cccc(NC(=O)C2CC(=O)N(CCc3ccccc3)C2)c1 (stereo not given),-18%
13,CC(OC(=O)CN1C(=O)c2ccccc2C1=O)C(=O)c1ccccc1 (stereo not given),10.6%
14,CCCSc1nsc(N)n1,-5.55%
15,COc1cc(C(=O)N2CCN(C/C=C/c3ccccc3)CC2)cc(OC)c1C,0.0553%
16,Cc1ccnc(NC(=O)C(C)N2C(=O)c3ccccc3C2=O)c1 (stereo not given),-8.26%
17,CC(=O)N1C(=O)C2(Nc3ccccc3N2)c2ccccc21,34.2% (active)
18,Cc1ccc(CSc2ccc(S(=O)(=O)N3CCCCC3)cn2)cc1,-10.3%
19,CCN1C(=O)/C(=C\N2CCN(c3cccc(Cl)c3)CC2)SC1=S,-0.63%
20,O=[N+]([O-])c1ccccc1OCCCCN1CCCCC1,93.9% (active)
21,O=C(CCCN1CCc2[nH]c3ccc(F)cc3c2C1)c1ccc(F)cc1,92.7% (active)
22,Cc1ccc(NC(=S)N(CCN(C)C)Cc2cccs2)cc1C,12.4%
